Reference: ChEMBL document CHEMBL1157539, “Thousands of chemical starting points for antimalarial lead identification” (Nature, 2010)

What follows are compounds tested on HepG2 (assay: GSK_TCMDC: Percent inhibition of human HepG2 cell line. Test compounds present at 10uM.).
Assay type: functional
With `O=C(Nc1cccc(CN2CCN(Cc3ccc(O)cc3)CC2)c1)c1cccc(C(F)(F)F)c1.O=C(O)C(F)(F)F` the Inhibition was 21%. Work on `O=C(Cc1ccc(NC(=O)c2ccc(O)c(-c3cccc([N+](=O)[O-])c3)c2)cc1)NCCN1CCCCC1` yielded an Inhibition of 4%. `CC(Cc1ccc(NC(=O)COc2ccc(CC(C)NCCc3cccc(Cl)c3)cc2)cc1)NCCc1cccc(Cl)c1` (centres undefined) showed an Inhibition of 100%. For `CCOC(=O)c1nc(-c2ccc(Cl)cc2)[nH]c1NC(=S)NCCCN1CCOCC1`, the Inhibition was 22%.
